Test results reported in PubChem BioAssay.
Values joined by “and” are separate entries in the source; they are usually repeats but may differ in a detail not shown here. Equal entries are not always repeated. Active and inactive are the calls of the source.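 Rule for the calls, unless noted: active = inhibition at or above 50% relative to wild type and mutant plate controls; inactive = inhibition below 50%.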

Assays:
[1] = inhibitors of TNFa-induced NFkB p65 translocation, primary screen, imaging, HUVEC, MLSMR starter and 10KST1 sets (AID 438;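 active = inhibition above 20% together with a positive visual image hit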;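 note: compound added about 3h40 before a 20 min TNFalpha stimulation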;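 for inhibition: signal is the nuclear over cytoplasmic p65 intensity ratio per well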); conditions: HUVEC TNFa-induced p65 nuclear translocation; cell count: measured here: nuclei count (cytotoxicity indicator), at 2.08 µM; inhibition: at 2 µM, stronger effect = higher value, 0% TNFa-plus-vehicle, 100% no-TNFa wells
[2] = inhibitors of mutant huntingtin aggregation, primary screen, imaging, exon1htt(103Q)mCFP cells, high-content imaging (AID 483;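 active = visual image review flags a hit and inhibition of aggregation exceeds 20%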;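 note: compound exposure lasted 3 days before fixation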;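 for nuclei count: percent of the per-plate median nuclei count of sample wells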); conditions: exon1htt(103Q)mCFP cell line, aggregate imaging, at 2 µM; inhibition of aggregation: stronger effect = higher value; nuclei count: measured here: cell count, toxicity
[3] = inhibitors of E-selectin induction by TNFa, primary screen, imaging, HUVEC, immunofluorescence, MLSMR starter and 10KST1 sets (AID 487;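 active = visually confirmed hit in the image check and inhibition above 20%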;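 for inhibition: signal is fraction of cell area covered by stained E-selectin grains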;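 for nuclei count: 100% = median nuclei count of all wells on the same plate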); conditions: HUVEC TNFalpha-induced E-selectin immunofluorescence imaging, at 2 µM; inhibition: stronger effect = higher value; nuclei count: measured here: cell number, toxicity
[4] = DUSP6 inhibitors restoring Erk phosphorylation by chemical complementation, primary imaging in DUSP6-transfected HeLa (AID 609;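 active = compounds giving at least 50% inhibition in the cell-based MKP-3 phosphatase rescue imaging test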;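 for inhibition: phospho-Erk level distribution per well compared with pooled transfected vehicle control wells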); conditions: HeLa MKP-3 transfected, phospho-Erk imaging KS statistic, at 10 µM, cells stimulated with TPA for 15 min
[5] = biological target: Dual specificity protein phosphatase 6 (Homo sapiens) (UniProt Q16828); experiment: as above; conditions: HeLa MKP-3 transfected, phospho-Erk imaging KS statistic; at 10 µM; stronger effect = higher value; cells stimulated with TPA for 15 min
Chain of Dual specificity protein phosphatase 6 (Homo sapiens) (Q16828 whole entry, looked up): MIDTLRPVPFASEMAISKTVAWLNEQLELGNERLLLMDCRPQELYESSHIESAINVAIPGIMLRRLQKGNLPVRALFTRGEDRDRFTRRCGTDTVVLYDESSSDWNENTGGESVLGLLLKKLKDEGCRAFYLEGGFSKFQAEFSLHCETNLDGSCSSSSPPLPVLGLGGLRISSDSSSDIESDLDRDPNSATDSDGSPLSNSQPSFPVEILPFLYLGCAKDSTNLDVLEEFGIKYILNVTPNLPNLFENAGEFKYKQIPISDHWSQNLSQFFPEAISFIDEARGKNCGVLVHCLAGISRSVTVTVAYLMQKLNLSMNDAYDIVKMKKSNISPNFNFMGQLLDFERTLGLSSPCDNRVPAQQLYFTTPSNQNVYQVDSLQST

[6] = biological target: Voltage-gated potassium channel subunit beta-2 (Rattus norvegicus) (UniProt P62483); experiment: KvBeta enzyme negative modulators, primary screen, biochemical, NADPH fluorescence (AID 622;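 active = fluorescence slope higher than the sample average by over 3 SD, cut at about -0.22 in these data, passing the limit was not always enough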;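 note: slope of raw intensity against log time taken from 70 to 1610 s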); conditions: recombinant KvBeta, 4-cyanobenzaldehyde reduction, at 10 µM, stronger effect = higher value
Chain of Voltage-gated potassium channel subunit beta-2 (Rattus norvegicus) (P62483 whole entry, looked up): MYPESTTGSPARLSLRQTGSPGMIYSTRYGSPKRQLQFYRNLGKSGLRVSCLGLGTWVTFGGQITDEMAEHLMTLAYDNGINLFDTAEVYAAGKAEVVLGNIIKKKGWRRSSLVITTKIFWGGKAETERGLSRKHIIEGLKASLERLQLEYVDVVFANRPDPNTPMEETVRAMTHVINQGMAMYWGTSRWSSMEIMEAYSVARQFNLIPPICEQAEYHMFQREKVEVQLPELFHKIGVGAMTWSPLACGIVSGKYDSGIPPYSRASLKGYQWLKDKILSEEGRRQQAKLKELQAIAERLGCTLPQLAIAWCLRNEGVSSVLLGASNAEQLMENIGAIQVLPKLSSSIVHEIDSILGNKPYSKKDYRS

[7] = biological target: Voltage-gated potassium channel subunit beta-2 (Rattus norvegicus) (UniProt P62483); experiment: KvBeta positive modulators, primary screen, biochemical, NADPH fluorescence (AID 623;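 active = NADPH fluorescence slope more negative than the mean of all samples by about 3 SD, 99.7% confidence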;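 note: fluorescence intensity change per second fitted from 20 to 320 s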); conditions: Recombinant KvBeta, NADPH fluorescence decrease slope, 10 min; at 10 µM; stronger effect = lower value
[8] = biological target: Alpha-2C adrenergic receptor (Homo sapiens) (UniProt P18825); experiment: modulators of alpha2C/GIRK thallium flux, primary screen, cell-based, HEK293 alpha2C/GIRK1/2 (AID 624;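 active = fluorescence slope after compound addition differing from the mean of all screened samples at 99.7% confidence, in either direction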;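 note: slope of fluorescence ratio to pre-addition baseline per second over 15 to 24 s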); conditions: thallium flux BTC fluorescence, at 10 µM, actives lie on both sides
Chain of Alpha-2C adrenergic receptor (Homo sapiens) (P18825 whole entry, looked up): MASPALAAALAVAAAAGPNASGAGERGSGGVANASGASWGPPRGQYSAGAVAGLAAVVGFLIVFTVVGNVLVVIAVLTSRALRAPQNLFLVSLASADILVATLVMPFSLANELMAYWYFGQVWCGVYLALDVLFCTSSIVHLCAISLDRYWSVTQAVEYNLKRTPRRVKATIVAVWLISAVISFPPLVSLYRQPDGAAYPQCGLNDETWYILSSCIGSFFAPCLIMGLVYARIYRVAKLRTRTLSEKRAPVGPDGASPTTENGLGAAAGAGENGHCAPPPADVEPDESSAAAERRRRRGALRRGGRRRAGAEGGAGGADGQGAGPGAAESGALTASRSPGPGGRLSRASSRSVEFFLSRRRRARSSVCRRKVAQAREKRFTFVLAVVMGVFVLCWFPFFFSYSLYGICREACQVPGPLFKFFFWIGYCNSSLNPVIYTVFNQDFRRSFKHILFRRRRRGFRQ

[9] = biological target: Muscarinic acetylcholine receptor M4 (Homo sapiens) (UniProt P08173); experiment: compounds altering M4/GIRK thallium flux, either direction, primary screen, M4 allosteric agonist project, cell-based, HEK293 M4/GIRK, BTC-AM (AID 625;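 active = fluorescence slope after compound addition differing from the mean of all tested samples at 99.7% confidence, mostly higher but some lower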;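 note: thallium influx through GIRK channels coupled to M4 in HEK293 cells with BTC-AM dye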); conditions: at 10 µM, actives lie on both sides
Chain of Muscarinic acetylcholine receptor M4 (Homo sapiens) (P08173 whole entry, looked up): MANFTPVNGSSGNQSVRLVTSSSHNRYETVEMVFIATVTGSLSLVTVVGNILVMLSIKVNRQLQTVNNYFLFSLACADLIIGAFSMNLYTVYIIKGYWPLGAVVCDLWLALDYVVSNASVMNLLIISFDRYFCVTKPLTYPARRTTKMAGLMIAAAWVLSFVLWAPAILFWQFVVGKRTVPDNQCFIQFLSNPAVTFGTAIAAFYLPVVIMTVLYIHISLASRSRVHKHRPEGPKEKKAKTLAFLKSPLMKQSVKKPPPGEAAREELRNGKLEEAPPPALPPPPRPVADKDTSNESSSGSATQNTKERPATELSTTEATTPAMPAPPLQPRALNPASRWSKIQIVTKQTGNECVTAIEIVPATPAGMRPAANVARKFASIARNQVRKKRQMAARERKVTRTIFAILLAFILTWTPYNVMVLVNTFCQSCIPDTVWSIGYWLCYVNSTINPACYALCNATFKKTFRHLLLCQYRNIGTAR

[10] = inhibitors of larval lipid processing in zebrafish, primary screen, whole organism, PED6 fluorescence, gall bladder and intestine (AID 686;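 active = a full or partial loss of lipid-probe fluorescence in the fish gall bladder, intestine or both, judged by eye; inactive = no fluorescence loss, or compound toxic to the fish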;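 note: larvae 5 to 7 days old with five fish per well; signal comes from phospholipase A2 cleavage of quenched PED6 carried via bile; overnight exposure to compound and PED6 before scoring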); conditions: Zebrafish larvae PED6 lipid processing, fluorescence scoring; screened at 20 µM (by protocol)
[11] = inhibitors of Chlamydomonas gravitaxis, primary screen, whole organism, Chlamydomonas reinhardtii, WT vs cilia-less mutant, absorbance, 96-well (AID 463189); conditions: OD600 absorbance, 2 days, at 10 µM, stronger effect = higher value;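 note: 0% = wild type cc124 cells in DMSO and 100% = ciliumless bld1 mutant cells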
[12] = inhibitors of Sendai virus-induced IRF3 signaling, primary screen, TLR/RLR signaling modifier project, cell-based, Sendai virus stimulus, luciferase, 10K MLSCN set (AID 602276;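 active = inhibition at or above 50% at 10 µM; inactive = inhibition below 50%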;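 note: firefly luciferase from ISG56 promoter only with Renilla not read in this screen; 0% = Sendai virus plus DMSO and 100% = medium plus DMSO without virus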); conditions: HEK293 RL24 IRF3 luciferase reporter, at 10 µM, stronger effect = higher value
[13] = inhibitors of poly I:C-induced TLR3 signaling, primary screen, cell-based, poly I:C stimulus, luciferase, 10K MLSCN set (AID 602277;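 active = inhibition of the reporter signal at or above 50%; inactive = inhibition below 50%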); conditions: HEK293-TLR3 RL24 IRF3 luciferase reporter, at 10 µM, stronger effect = higher value
[14] = measured here: cell density z-score
[15] = measured here: nuclear c-Myc green intensity z-score
[16] = measured here: nuclear pErk red intensity z-score, stronger effect = higher value

Compound	cell count [1]	inhibition [1]	inhibition of aggregation [2]	nuclei count [2] [%]	inhibition [3]	nuclei count [3] [%]	z-score [4, 14]	z-score [4, 15]	z-score [4, 16]	inhibition [5]	fluorescence slope [6]	NADPH fluorescence slope [7]	slope [8]	fluorescence slope [9]	outcome [10]	inhibition [11]	inhibition [12]	inhibition [13]
CS(=O)(=O)Nc1ccc([N+](=O)[O-])cc1Oc1ccccc1	692	-0.7% (inactive)	0% (inactive)	95.3	-24.1% (inactive)	124	-0.515	1.09	-0.635	11.3% (inactive)	-0.557 (inactive)	-3.9e-05 (inactive)	0.00467 (inactive)	0.00499 (inactive)	active; no signal in intestine only	9.15% (inactive) and 12.1% (inactive)	15% (inactive)	15.8% (inactive)
Cc1c(NC(=O)c2coc(=O)c(Br)c2)c(=O)n(-c2ccccc2)n1C	620	1.7% (inactive)	3.9% (inactive)	101	4% (inactive)	113	-0.496	0.153	-1.2	20.3% (inactive)	-0.46 (inactive)	-2.1e-05 (inactive)	0.0067 (inactive)	0.00586 (inactive)	inactive	14% (inactive)	-5.82% (inactive)	56.8% (active)
CN1CCN(c2nc3c(c(=O)n(C)c(=O)n3C)n2Cc2cccc3ccccc23)CC1	371	4.9% (inactive)	6.9% (inactive)	109	-77.4% (inactive)	102	-0.546	-0.191	0.82	-13.1% (inactive)	-0.457 (inactive)	-6.9e-05 (inactive)	0.00582 (inactive)	0.0044 (inactive)	inactive	28.5% (inactive)	9.16% (inactive)	19.8% (inactive)
COc1ccc(Cn2c(N)c(C#N)c3nc4ccccc4nc32)cc1OC	497	2.3% (inactive)	12.4% (inactive)	100	-66.5% (inactive)	123	0.51	-0.363	-0.944	27.8% (inactive)	-0.285 (inactive)	-1.3e-05 (inactive)	0.00453 (inactive)	0.00496 (inactive)	inactive	2.2% (inactive)	15.4% (inactive)	14.9% (inactive)
CC1(C(=O)CSc2nc3ccccc3s2)CCC(=O)O1 (stereo unspecified)	609	-11.4% (inactive)	-14.5% (inactive)	78.9	-179% (inactive)	131	0.414	-1.1	-0.368	-4.27% (inactive)	-0.471 (inactive)	-0.000167 (inactive)	0.00616 (inactive)	0.00529 (inactive)	inactive	6.36% (inactive)	6.48% (inactive)	21.8% (inactive)
CCN(CC)CCCN1C(=O)C(=O)/C(=C(/O)c2ccc(C)cc2)C1c1ccccn1 (stereo unspecified)	546	-2.6% (inactive)	21% (inactive)	134	-85.1% (inactive)	144	0.34	-0.315	-0.132	-2.29% (inactive)	-0.45 (inactive)	-3.6e-05 (inactive)	0.0052 (inactive)	0.00497 (inactive)	inactive	-0.742% (inactive)	-25.3% (inactive)	-18.7% (inactive)
Cc1cc(NCC2CCCO2)n2c(nc3ccccc32)c1C#N (stereo unspecified)	481	-3.7% (inactive)	16.3% (inactive)	95.7	-9.7% (inactive)	113	-1.71	1	0.144	1.48% (inactive)	-0.356 (inactive)	-1.1e-05 (inactive)	0.00569 (inactive)	0.00588 (inactive)	inactive	-17.8% (inactive)	16.8% (inactive)	15.3% (inactive)
N#CCc1nc2c3c4c(sc3ncn2n1)CCCC4	436	-7.3% (inactive)	-155% (inactive)	1.9	-12.1% (inactive)	130	0.106	1.08	0.152	5.95% (inactive)	-0.413 (inactive)	-4.9e-05 (inactive)	0.00471 (inactive)	0.00496 (inactive)	inactive	0.738% (inactive)	5.18% (inactive)	-26.2% (inactive)
COc1ccc(C2/C(=C(/O)c3cnn(-c4ccccc4)c3C)C(=O)C(=O)N2CCN(C)C)cc1OC (stereo unspecified)	517	-9.1% (inactive)	16% (inactive)	72.6	-17.7% (inactive)	125	-1.21	1.21	1.2	-6.86% (inactive)	-0.428 (inactive)	-0.000117 (inactive)	0.00586 (inactive)	0.00527 (inactive)	inactive	-4.78% (inactive)	2.76% (inactive)	15.6% (inactive)
CCOc1cc(C2Nc3ccccc3C(=O)N2c2ccccc2OC)ccc1O (stereo unspecified)	587	-3.1% (inactive)	-2.3% (inactive)	100	-136% (inactive)	124	0.614	-1.2	-0.417	9.07% (inactive)	-0.348 (inactive)	-3.8e-05 (inactive)	0.0046 (inactive)	0.0049 (inactive)	inactive	2.2% (inactive)	-2.55% (inactive)	-13.2% (inactive)
CC(C)(C)c1ccc(O)c(N)c1	646	-5.1% (inactive)	18.9% (inactive)	115	-65.2% (inactive)	138	0.287	-1.2	0.0324	-3.95% (inactive)	-0.526 (inactive)	-7e-05 (inactive)	0.00563 (inactive)	0.00646 (inactive)	inactive	15.7% (inactive)	8.96% (inactive)	18% (inactive)
Cc1cc(N2C(=O)C(=O)/C(=C(/O)c3ccc(F)cc3)C2c2ccc(F)cc2)no1 (stereo unspecified)	430	-7.1% (inactive)	10.1% (inactive)	60.9	-108% (inactive)	122	-1.41	1.25	1.07	1.04% (inactive)	-0.407 (inactive)	-3.1e-05 (inactive)	0.00571 (inactive)	0.0056 (inactive)	inactive	0.694% (inactive)	14.8% (inactive)	7.49% (inactive)
Cc1ccc(-c2nnc(-c3cccc(Br)c3)o2)cc1	512	-1.8% (inactive)	-23.2% (inactive)	96.1	-41.7% (inactive)	126	0.516	0.261	0.911	-15.1% (inactive)	-0.487 (inactive)	-9.8e-05 (inactive)	0.00623 (inactive)	0.00652 (inactive)	inactive	8.63% (inactive)	-18% (inactive)	-64% (inactive)
N#CC1=C(N)OC2=C(C(=O)CCC2)C1CCc1ccccc1 (stereo unspecified)	620	2.3% (inactive)	21% (inactive)	110	-94.4% (inactive)	110	1.04	-0.525	-0.374	2.92% (inactive)	-0.527 (inactive)	-1.3e-05 (inactive)	0.00639 (inactive)	0.00745 (inactive)	inactive	33.2% (inactive)	7.7% (inactive)	15.7% (inactive)
Cc1cc(C)n(CC2CC(=O)N(c3ccc(Cl)c(Cl)c3)C2=O)n1 (stereo unspecified)	566	-4.3% (inactive)	-16.2% (inactive)	104	-50.6% (inactive)	139	0.432	-0.507	0.03	12.8% (inactive)	-0.489 (inactive)	-5.7e-05 (inactive)	0.0052 (inactive)	0.00497 (inactive)	inactive	-1.93% (inactive)	-1.21% (inactive)	6.73% (inactive)
O=C(Nc1ccccc1C(=O)NCCCn1ccnc1)c1ccccc1	440	-10.6% (inactive)	9.5% (inactive)	110	-58.9% (inactive)	90.3	0.245	0.366	-0.747	3.97% (inactive)	-0.353 (inactive)	1.7e-06 (inactive)	0.00553 (inactive)	0.00574 (inactive)	inactive	-14.6% (inactive)	12.2% (inactive)	22.1% (inactive)
Cc1cc(C)n(Cc2cc(C)c(Cn3nc(C)cc3C)cc2C)n1	622	0.2% (inactive)	15.4% (inactive)	102	-44.5% (inactive)	137	0.927	1.3	1.6	1.63% (inactive)	-0.434 (inactive)	-0.000128 (inactive)	0.00432 (inactive)	0.00602 (inactive)	inactive	-0.144% (inactive)	8.11% (inactive)	0.814% (inactive)
CCCCOc1ccc(C(=O)Nc2ccc(N3CCN(C(C)=O)CC3)cc2)cc1	490	-7.3% (inactive)	0.5% (inactive)	104	-28.4% (inactive)	141	1.4	-2.16	0.274	5.95% (inactive)	-0.265 (inactive)	1.1e-05 (inactive)	0.00636 (inactive)	0.00551 (inactive)	inactive	3.64% (inactive)	6.98% (inactive)	2.99% (inactive)
NS(=O)(=O)c1cc2c(cc1Cl)NC=NS2(=O)=O	531	-6.4% (inactive)	-4.4% (inactive)	92.2	13.8% (inactive)	108	0.808	0.404	-1.03	23.2% (inactive)	-0.492 (inactive)	-0.000201 (active)	0.00527 (inactive)		inactive	11.8% (inactive) and 7.71% (inactive)	-14.2% (inactive)	-10.5% (inactive)
